# Measured values reported in PubChem BioAssay AID2315 (National Center for Advancing Translational Sciences (NCATS), 2010).
# In all, about 290,000 compounds went through this assay and about 27,000 (9.3%) were called active. Rule as the data show it: active = inhibition mostly above about 28% (no sharp cut-off); inactive = mostly below about 43%. Only a selection was taken, and actives are over-represented in it overall.
# Assay: A qHTS for Small Molecule Inhibitors of Shiga Toxin; also: 0% is about no effect
# Conditions: Vero cells, Shiga toxin protein synthesis inhibition reporter; at 38.7 µM, hits give high values
row,SMILES,inhibition
1,COc1cc(/C=C/C(=O)N2CCc3ccccc3C2)cc(OC)c1OC,-4.9% (inactive)
2,COC(=O)c1ccc(NC(=O)Nc2ccc(C)cc2)cc1,46% (active)
3,CCCOc1ccc(-c2c(C(=O)N/N=C/c3ccco3)nnn2-c2nonc2N)cc1,-3.97% (inactive)
4,CCc1ccc(NC(=O)Nc2ccncc2)cc1,58.2% (active)
5,CC(C)CNC(=S)Nc1ccc(F)cc1,13.2% (inactive)
6,COc1ccc(Nc2ncnc3ccc(Br)cc23)c(OC)c1,57.7% (active)
7,CCC1(CC)Cc2ccccc2-c2nc(CCl)[nH]c(=O)c21,-4.46% (inactive)
8,CC(C)COC(=O)c1ccc(NC(=O)C2C3C=CC(C3)C2C(=O)O)cc1 (configuration not stated),77.2% (active)
9,NS(=O)(=O)c1ccc(NC(=S)NNC(=O)c2cccs2)cc1,107% (active)
10,COc1ccc(CC(=O)Nc2nc(-c3ccc(F)c(F)c3)cs2)cc1OC,-2.51% (inactive)
11,O=C(c1ccc(S(=O)(=O)N2CCCC2)cc1)N1CCN(c2ccccc2F)CC1,-13.1% (inactive)
12,Cc1cc(-c2ccc(C)c(S(=O)(=O)NC(C)Cc3ccco3)c2)on1 (configuration not stated),-1.68% (inactive)
13,COc1ccc(OC)c(CNC(=O)Cn2nc(C)c3c(C)n(-c4ccc(C)cc4)nc3c2=O)c1,26.2% (inactive)
14,O=C(NC1CCCC1)c1cc(-c2ccccc2)on1,157% (active)
15,C=CCOc1cccc(C2NC(=O)c3ccccc3O2)c1 (configuration not stated),5.66% (inactive)
16,O=C(CN1CCCCCC1)Nc1ccc(Cl)cc1F,1.73% (inactive)
17,CC(C)(C)c1ccc(Oc2ccc(N)cc2)cc1,-23.2% (inactive)
18,O=C(Cc1ccsc1)N1CCN(S(=O)(=O)c2cc(C(F)(F)F)cc(C(F)(F)F)c2)CC1,-17.3% (inactive)
19,Cc1cc(NS(=O)(=O)c2ccc(NC(=S)NC(=O)c3ccc(F)cc3Cl)cc2)no1,16.8% (inactive)
20,COc1ccc(N(CC(=O)NCc2ccc(F)cc2)C(=O)CCC(=O)Nc2nccs2)cc1,-15.4% (inactive)
21,CC(C)C(=O)OCC(=O)Nc1ccc2c(c1)CCC2,14.2% (inactive)

row,SMILES,inhibition
1,Cc1cccc(NC(=O)c2sc(-c3ccccc3)nc2-c2ccc([N+](=O)[O-])cc2)c1,-1.42% (inactive)
2,Cc1ccc(S(=O)Cc2ccc(C(=O)N3CCN(C4CCCCC4)CC3)o2)cc1 (configuration not stated),-3.36% (inactive)
3,COc1ccc(C(=O)NC2CC(C)(C)Cc3c2cnn3-c2ccccc2C)o1 (configuration not stated),-10.5% (inactive)
4,CC(C)(C)c1ccc(C(=O)N2CCC(C(=O)N3CCCCC3)CC2)cc1,-4.15% (inactive)
5,NC(=O)c1c(Nc2nc3c(F)cccc3s2)sc2c1CCCC2,13.4% (inactive)
6,CSc1nnc(CNC(=O)c2ccccc2)n1-c1ccc(F)cc1,-6.7% (inactive)
7,COc1ccc(NS(=O)(=O)c2ccc(F)cc2F)cn1,-5.14% (inactive)
8,COc1cc(/C=C2\SC(=O)NC2=O)ccc1OCc1ccc(Cl)nc1,-5.05% (inactive)
9,O=C(C[C@H]1C(=O)N(c2ccc(F)c(F)c2)C[C@@H]1Cc1ccccc1)Nc1ccccc1,-3.22% (inactive)
10,COc1ccc(/C=N/NC(=O)c2ccc3c(c2)OCCO3)c(OC)c1,45.8% (inactive)
11,CC(C)C(=O)Nc1ccc2oc(=O)ccc2c1,31% (inactive)
12,CCOC(=O)C1CCCN(CCSc2ccc(C)cc2)C1 (configuration not stated),30% (inactive)
13,C/C(=N\NC(=O)C1(C)CC1(Br)Br)c1ccc(C)cc1C (configuration not stated),-7.42% (inactive)
14,O=C(N/N=C\c1ccc(-c2ccc(Cl)c(Cl)c2)o1)C(=O)N1CCCC1,-9.82% (inactive)
15,CCOC(=O)c1sc(NC(=O)CSc2nc(O)c(Cc3ccccc3)c(=O)[nH]2)nc1C,107% (inactive)
16,Cc1cccc(-c2nc3ccc(C(=O)NCCN4CCN(C)CC4)cc3nc2-c2cccc(C)c2)c1,-22.4% (inactive)
17,CC(=O)c1ccc(N2CCN(C(=O)CCNC(=O)Cn3ccc4ccccc4c3=O)CC2)cc1,26.7% (inactive)
18,O=C(CSc1nnc(-c2ccncc2)o1)NCc1ccc(Cl)cc1,-9.29% (inactive)
19,COc1cccc(CCNC(=O)c2cccc(NC(=O)C3=C(C)OCCS3)c2)c1,-2.41% (inactive)
20,CCc1ccc2[nH]c(=O)c(Cc3ccccc3)c(O)c2c1,-8.55% (inactive)
21,Cn1cccc1/C=N/NC(=O)CNc1cccc2ccccc12,6.61% (inactive)

row,SMILES,inhibition
1,O=C(NCc1ccc2c(c1)OCO2)C(=O)NCC1OCCN1S(=O)(=O)c1ccc(F)cc1 (configuration not stated),-4.86% (inactive)
2,O=C(CNC(=O)C(c1ccccc1)c1ccccc1)N/N=C\c1ccc2c(c1)OCO2,66.2% (active)
3,O=C(c1cccnc1)N1CCN(S(=O)(=O)c2cccs2)CC1,-10.5% (inactive)
4,C/C(=N\NS(=O)(=O)c1ccc(Cl)cc1)c1ccc(NC(=O)c2ccco2)cc1,34% (active)
5,O=C(Nc1nc2c(F)cc(F)cc2s1)C1COc2ccccc2O1 (configuration not stated),71.8% (active)
6,COc1ccc(S(=O)(=O)N(C)CC(=O)Nc2ccc3c(c2)OCCO3)cc1OC,24.6% (inactive)
7,O=C(Nc1cccc(NC(=O)c2ccc(Br)cc2)c1)c1ccccc1,-7.53% (inactive)
8,CC(C(=O)Nc1ccc(O)c(C(=O)O)c1)N1C(=O)/C(=C/c2cccs2)SC1=S (configuration not stated),5.02% (inactive)
9,COc1cccc(NC(=O)C(=O)c2cn(CC(=O)N3CCOCC3)c3ccccc23)c1,92.3% (active)
10,CCOC(=O)C1=C(C(=O)OCC)C(C(=O)OCC)N(S(=O)(=O)C(F)(F)F)c2ccccc21 (configuration not stated),18.6% (inactive)
11,Cc1nc2ccc(S(=O)(=O)N(C)CC(=O)NC(C)c3ccccc3)cc2s1 (configuration not stated),-9.9% (inactive)
12,CCc1nnc(NS(=O)(=O)c2ccc(NC(=S)NC(=O)c3cccs3)cc2)s1,-15.7% (inactive)
13,CCn1c(=O)c2ccccc2n(CC(=O)N2CCCc3ccccc32)c1=O,-12.6% (inactive)
14,Cc1cc(Nc2ccccc2)n(C(=O)c2ccc(N)cc2)n1,47.2% (active)
15,Cc1cc(C)nc(Nc2n[nH]c(-c3ccccc3N)n2)n1,55% (active)
16,CCOc1cc(/C=C2\SC(N3CCCC(C)C3)=NC2=O)ccc1O (configuration not stated),60.1% (active)
17,O=C(Nc1ccccc1N1CCOCC1)c1csc2c1CCCC2,11.3% (inactive)
18,COc1ccc(/C=N/NC(=O)c2cccc(C(F)(F)F)c2)cc1,17.5% (inactive)
19,CC(C)(C)Nc1nc(-c2ccccn2)nc2ccccc12,-14.9% (inactive)
20,CC1=NN(C(N)=S)C(=O)C1N=Nc1cc(Cl)ccc1Cl (configuration not stated),-1.92% (inactive)
